The campaign covered roughly 13,000 compounds. About 3,200 (25%) showed an effect of 50% or more. The list shows a part of the results.
Tested on: P. falciparum stage V gametocytes
Parameters: BacTiter-Glo ATP luminescence viability of purified stage V gametocytes in 384-well plates, per cent inhibition versus DMSO
Conditions: 48 h, 5 µM; inhibitor

First: CC(=O)Nc1ccc(C(=O)N2CCN(c3ccnc4cc(Cl)ccc34)CC2)cc1 [TCMDC-133574]
Second: O=C(N[C@H](Cc1ccc(Cl)cc1)C(=O)N1CCN(c2ccnc3cc(Cl)ccc23)CC1)[C@H]1Cc2ccccc2CN1 [TCMDC-141498]
The “% Inhibition” value of the first is lower: -9.196% for the first, 2.012% for the second.

Going from CCCC1N=C(N)N=C(N)N1c1ccc(C)cc1 (centres unmarked) [TCMDC-131297] to CC1(C)N=C(N)N=C(N)N1c1cccc(Cl)c1 [TCMDC-123960], the “% Inhibition” value rises from 8.167% to 45.27%.

Going from CC(C)(C)c1ccc(CNCCOc2ccc(Nc3nnc(-c4ccc(-c5ncc[nH]5)cc4)o3)c3ccccc23)cc1 [TCMDC-138667] to CC(=O)Nc1nc(C(=O)Nc2ccc(-c3ccc(-c4nc5c(C)cccc5[nH]4)cc3)cc2)cs1 [TCMDC-137125], the “% Inhibition” value falls from -26.34% to -51.44%.

Compared with N#Cc1ccc2c(c1)CCN(CCC1CCC(NC(=O)c3ccc(-c4ccccc4)s3)CC1)CC2 (centres unmarked) [TCMDC-139837], CC1(C)CN(CCC2CCC(NC(=O)/C=C/c3ccccc3F)CC2)Cc2ccc(C#N)cc21 (centres unmarked) [TCMDC-139501] is higher in “% Inhibition” value: -13.04% for the first, 15.62% for the second.

Going from Cc1nn(-c2ccnc3cc(Cl)ccc23)c(C)c1C(=O)NCc1cc(Cl)cc(Cl)c1 [TCMDC-134231] to CN1CCN(c2ccnc3cc4ccccc4cc23)CC1 [TCMDC-124200], the “% Inhibition” value rises from -2.069% to 1.444%.

Compared with COc1ccc2nccc(N3CCC(NCc4ccc5c(n4)NC(=O)CS5)CC3)c2n1 [TCMDC-134652], COc1ccc2nccc(N3CCC(NCCNCc4ccc5c(n4)NC(=O)CS5)C3)c2n1 (centres unmarked) [TCMDC-134649] is higher in “% Inhibition” value: 3.663% for the first, 67.81% for the second.

First: COc1ccc2nccc(N3CCC(NCCNCc4ccc5c(n4)NC(=O)CO5)C3)c2n1 (centres unmarked) [TCMDC-134548]
Second: COc1ccc2nccc(N3CCC(SCCNCc4ccc5c(n4)NC(=O)CO5)C3)c2n1 (centres unmarked) [TCMDC-134206]
The “% Inhibition” value of the first is higher: 51.99% for the first, 10.7% for the second.

First: COc1ccc2nccc(N3CCC(CCNCc4ccc5c(n4)NC(=O)CO5)CC3)c2n1 [TCMDC-141943]
Second: COc1ccc2nccc(N3CCC(SCCNCc4ccc5c(n4)NC(=O)CS5)C3)c2n1 (centres unmarked) [TCMDC-134285]
The “% Inhibition” value of the first is higher: 5.733% for the first, -20.26% for the second.

Going from O=C(NC(c1ccccc1)c1ccccc1)C(c1cc2ccccc2o1)N1CCN(C(c2ccccc2)c2ccccc2)CC1 (centres unmarked) [TCMDC-141009] to O=C(NCC(CCN1CCC(c2c[nH]c3ccccc23)CC1)c1ccccc1)Nc1ccc(Cl)c(Cl)c1 (centres unmarked) [TCMDC-139626], the “% Inhibition” value rises from -31.77% to 1.901%.

Compared with O=C1c2ccccc2CCC1CCN1CC=C(c2c[nH]c3ccccc23)CC1 (centres unmarked) [TCMDC-140685], Cc1csc(-c2ccc3[nH]cc(C4=CCN(C)CC4)c3c2)n1 [TCMDC-132040] is higher in “% Inhibition” value: -66.61% for the first, -6.013% for the second.

Going from CCn1c(Sc2ccc(C#N)c([N+](=O)[O-])c2)nnc1-c1cccc(Cl)c1 [TCMDC-135592] to CCn1c(Sc2ccc([N+](=O)[O-])c(C#N)c2)nnc1-c1cccc(Cl)c1 [TCMDC-135234], the “% Inhibition” value rises from 10.47% to 107.6%.

First: CCCCn1c(Sc2ccc(C#N)c([N+](=O)[O-])c2)nnc1-c1ccc(OC)cc1 [TCMDC-135583]
Second: CCCn1c(Sc2ccc(C#N)c([N+](=O)[O-])c2)nnc1-c1ccc(OC)cc1 [TCMDC-135582]
The “% Inhibition” value of the first is lower: 19.44% for the first, 31.08% for the second.

Going from CCCCCn1c(Sc2ccc(C#N)c([N+](=O)[O-])c2)nnc1-c1ccc(Cl)cc1 [TCMDC-135598] to CCCCCCn1c(Sc2ccc(C#N)c([N+](=O)[O-])c2)nnc1-c1ccc(Cl)cc1 [TCMDC-135599], the “% Inhibition” value rises from 19.94% to 28.19%.

First: CCn1c(Sc2ccc([N+](=O)[O-])c(C#N)c2)nnc1-c1ccc(Cl)cc1 [TCMDC-135235]
Second: CCn1c(Sc2ccc(C#N)c([N+](=O)[O-])c2)nnc1-c1ccc(Cl)cc1 [TCMDC-135597]
The “% Inhibition” value of the first is higher: 96.27% for the first, 65% for the second.

Compared with CCCn1c(Sc2ccc(C#N)c([N+](=O)[O-])c2)nnc1-c1ccc(N(C)C)cc1 [TCMDC-135610], COCCn1c(Sc2ccc(C#N)c([N+](=O)[O-])c2)nnc1-c1ccc(N(C)C)cc1 [TCMDC-135613] is lower in “% Inhibition” value: 57.06% for the first, 43.33% for the second.

Going from CCCCCCn1c(Sc2ccc(C#N)c([N+](=O)[O-])c2)nnc1-c1ccc(N(C)C)cc1 [TCMDC-135618] to CCCn1c(Sc2ccc(C#N)c([N+](=O)[O-])c2)nnc1-c1ccc(Cl)cc1 [TCMDC-135581], the “% Inhibition” value rises from 23.6% to 50.77%.

Compared with CN1CCC(N(C)c2nccc(N3CCN(Cc4cncn4Cc4ccccc4)CC3)n2)CC1 [TCMDC-125095], O=C(Cc1ccc([N+](=O)[O-])cc1)N1CCc2cc3nccc(N4CCN5CCC[C@@H]5C4)c3cc21 [TCMDC-140039] is lower in “% Inhibition” value: -8.441% for the first, -19.96% for the second.

First: Cc1ccc(-n2cc(CNCC3CCN(CCO)CC3)c(-c3ccc(F)cc3)n2)cc1 [TCMDC-124689]
Second: O=C(NCCCCN1CCCC2c3cccc(O)c3CCC21)c1ccc(-c2ccccc2)cc1 (centres unmarked) [TCMDC-139080]
The “% Inhibition” value of the first is lower: 28.13% for the first, 37.51% for the second.

Compared with O=C(CNC1=NCCN1)Nc1ccc(NC(=O)Nc2ccc(NC(=O)CNC3=NCCN3)cc2)cc1 [TCMDC-137202], O=S(=O)(Nc1cc2c(cc1O)CCNCC2)c1ccc(-c2ccc(Cl)cc2)cc1 [TCMDC-141497] is lower in “% Inhibition” value: 4.446% for the first, -93.89% for the second.

First: CC(=O)c1ccc2c(c1)C(NC(=O)c1cccc(Cl)c1Cl)C(CO)C(C)(C)O2 (centres unmarked) [TCMDC-138988]
Second: O=C(Nc1ccc([N+](=O)[O-])cc1Cl)c1cc(Br)cc(Cc2ccccc2)c1O [TCMDC-124004]
The “% Inhibition” value of the first is lower: -12.37% for the first, 12.42% for the second.

Going from O=C(Nc1ccc(OC2CCN(Cc3ccccc3)C2)c(Cl)c1)c1ccc(F)cc1 (centres unmarked) [TCMDC-133972] to O=C(Nc1ccc2c(c1)CCN2C1CCN(Cc2csc3ccccc23)C1)c1ccco1 (centres unmarked) [TCMDC-135069], the “% Inhibition” value rises from 8.518% to 39.32%.

Going from O=c1cc(NCCCNCc2scc3c(Cl)cc(C(F)(F)F)nc23)[nH]c2ccccc12 [TCMDC-141146] to O=C(Nc1ccccc1Cc1ccccc1)c1ccccc1C(F)(F)F [TCMDC-123550], the “% Inhibition” value rises from 31.07% to 54.56%.

Compared with Cc1cc(N2CCCC2=O)ccc1-c1ccc(C(=O)N2CCC(Oc3cccc(Cl)c3)CC2)cc1 [TCMDC-136525], CN1CCc2cc(O)c(NS(=O)(=O)c3ccc(-c4ccc(Cl)cc4)cc3)cc2CC1 [TCMDC-141501] is lower in “% Inhibition” value: -32.31% for the first, -85.22% for the second.

First: Oc1ccccc1CCNC1CCc2ccccc2C1 (centres unmarked) [TCMDC-137890]
Second: O=C(Nc1ccccc1Cc1ccccc1)c1ccccc1[N+](=O)[O-] [TCMDC-124438]
The “% Inhibition” value of the first is lower: 12.83% for the first, 42.41% for the second.

Going from COc1cc(Cc2cnc(N)nc2N)ccc1OCc1ccc(-c2csnn2)cc1 [TCMDC-138683] to COc1ccc(-c2nnc(Sc3ccc(C#N)c([N+](=O)[O-])c3)n2CCC(C)C)cc1 [TCMDC-135601], the “% Inhibition” value rises from -3.694% to 7.84%.

First: CC(C)CCn1c(Sc2ccc(C#N)c([N+](=O)[O-])c2)nnc1-c1ccccc1Cl [TCMDC-135615]
Second: CC(C)Cn1c(Sc2ccc(C#N)c([N+](=O)[O-])c2)nnc1-c1ccccc1Cl [TCMDC-135609]
The “% Inhibition” value of the first is lower: 17.65% for the first, 54.29% for the second.

Compared with CCn1c(Sc2ccc(C#N)c([N+](=O)[O-])c2)nnc1-c1ccc(OC)cc1 [TCMDC-135602], CC(C)CCn1c(Sc2ccc(C#N)c([N+](=O)[O-])c2)nnc1-c1ccc(Cl)cc1 [TCMDC-135596] is higher in “% Inhibition” value: 29.96% for the first, 54.47% for the second.

Compared with CC(C)Cn1c(Sc2ccc(C#N)c([N+](=O)[O-])c2)nnc1-c1ccccc1 [TCMDC-141918], CC(C)CCn1c(Sc2ccc(C#N)c([N+](=O)[O-])c2)nnc1-c1cccc(Cl)c1 [TCMDC-135591] is higher in “% Inhibition” value: 17.88% for the first, 23.85% for the second.

First: COc1cccc2cc(C(=O)N[C@@H](CC(C)C)C(=O)N[C@H](C=NN3CCOC3=O)CC(C)C)oc12 [TCMDC-136064]
Second: Cc1noc(=O)c2ccc(NC(=O)C(O)(CSc3ccccc3)CC(C)C)cc12 (centres unmarked) [TCMDC-135222]
The “% Inhibition” value of the first is lower: 12.6% for the first, 46.49% for the second.

Going from Fc1cc(Cl)ccc1Nc1ccnc(Nc2ccc3cn[nH]c3c2)n1 [TCMDC-138575] to c1ccc(-c2[nH]ncc2Nc2ccnc3ccccc23)nc1 [TCMDC-138641], the “% Inhibition” value falls from 13.66% to -8.718%.

Going from NC(=O)c1cc2nc(NC3CCC3)nc(Nc3cccc4[nH]ncc34)c2[nH]1 [TCMDC-137005] to CCN1CCCC(Nc2ccnc3cc4ccccc4cc23)C1 (centres unmarked) [TCMDC-123499], the “% Inhibition” value rises from 21.61% to 94.14%.

Compared with c1ccc2cc3c(NCCN4CCOCC4)ccnc3cc2c1 [TCMDC-125814], O=S(=O)(Nc1cc2c(cc1OCCCN1CCCCC1)CCNCC2)c1ccc(-c2ccc(Cl)cc2)cc1 [TCMDC-141753] is higher in “% Inhibition” value: -3.95% for the first, 106.2% for the second.

Going from Cn1c(=N)cc(-c2ccc(Br)cc2)c2c(=O)[nH]c(N)nc21 [TCMDC-137743] to CC(C)Oc1cc2c(cc1NS(=O)(=O)c1ccc(-c3ccc(Cl)s3)cc1F)CCN(C)CC2 [TCMDC-141582], the “% Inhibition” value rises from 6.431% to 18.13%.

Going from COc1ccc(-c2ccc(S(=O)(=O)Nc3cc4c(cc3OC(C)C)CCNCC4)cc2)cc1 [TCMDC-141481] to CC(C)Oc1cc2c(cc1NS(=O)(=O)c1ccc(-c3ccc(Cl)cc3)cc1)CCN(C)CC2 [TCMDC-141459], the “% Inhibition” value falls from 37.39% to 21.1%.

Going from CN1CCc2cc(NS(=O)(=O)c3ccc(-c4ccc(Cl)cc4)cc3)c(OCCCN3CCCCC3)cc2CC1 [TCMDC-141754] to CN1CCc2cc(NS(=O)(=O)c3ccc(-c4ccc(Cl)s4)cc3)c(N3CCCCC3)cc2CC1 [TCMDC-141588], the “% Inhibition” value falls from 108.9% to 76.97%.

In the case of Cc1cc(-c2ccc(S(=O)(=O)Nc3cc4c(cc3OC(C)C)CCN(C)CC4)cc2)ccc1Cl [TCMDC-141488], the “% Inhibition” value is reported as 42.37%.

— PMC4552634, “A New Set of Chemical Starting Points with Plasmodium falciparum Transmission-Blocking Potential for Antimalarial Drug Discovery” (PLoS ONE, 2015)
